Experimental data reported in PubChem BioAssay (NCI).
The panel holds about 83,000 compounds, 20% with a hit somewhere; the sample as a whole holds those more often.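 Single-concentration screen, 48 h exposure, 96-well plates. Endpoint: percent growth. Below 10 = active.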 The source made the active and inactive calls.

Columns and labels:
Assay in all cases: NCI-60 one-dose screen, 48 h (100 = growth as untreated, 0 = no growth, -100 = all killed)
Settings in all cases: 10 µM unless noted
[1] = tested on: SR leukemia
[2] = tested on: RPMI-8226 leukemia
[3] = tested on: OVCAR-8 ovarian
[4] = tested on: OVCAR-5 ovarian
[5] = tested on: OVCAR-4 ovarian
[6] = tested on: SK-OV-3 ovarian
[7] = tested on: IGROV1 ovarian
[8] = tested on: OVCAR-3 ovarian
[9] = tested on: HS 578T breast
[10] = tested on: NCI/ADR-RES ovarian
[11] = tested on: T-47D breast
[12] = tested on: BT-549 breast
[13] = tested on: MDA-MB-435 melanoma
[14] = tested on: SW-620 colon
[15] = tested on: MCF7 breast
[16] = tested on: HCT-116 colon
[17] = tested on: HCC-2998 colon
[18] = tested on: KM12 colon

| SMILES | growth [1] | growth [2] | growth [3] | growth [4] | growth [5] | growth [6] | growth [7] | growth [8] | growth [9] | growth [10] | growth [11] | growth [12] | growth [13] | growth [14] | growth [15] | growth [16] | growth [17] | growth [18] |
| --- | --- | --- | --- | --- | --- | --- | --- | --- | --- | --- | --- | --- | --- | --- | --- | --- | --- | --- |
| CCC(C(=O)[C@@H](C)[C@@H](O)[C@H](C)[C@@H]1O[C@@H]([C@@H](CC)C(=O)ONC(=O)c2ccccc2)CC[C@@H]1C)[C@H]1O[C@]2(C=CC(=O)[C@]3(CC[C@@](C)([C@H]4CC[C@](O)(CC)[C@H](C)O4)O3)O2)[C@H](C)C[C@@H]1C (stereo not given in full) | -22.5% (active) | 7.88% (active) | 12.2% (inactive) | -4.48% (active) | 35.6% (inactive) | 95.2% (inactive) | -76.2% (active) | -71.1% (active) | -2.36% (active) | 12.1% (inactive) | 21.4% (inactive) | 6.21% (active) | 20.8% (inactive) | 19.7% (inactive) | 3.51% (active) | -36.9% (active) | 20.7% (inactive) | 16.2% (inactive) |
| O=S(=O)(Nc1ccc(Cl)c(C(F)(F)F)c1)c1ccc(-c2cnc(C3CC3)o2)cc1 | 3.51% (active) | 8.83% (active) | 5.21% (active) | 19.2% (inactive) | 25.7% (inactive) | 0.753% (active) | 24.3% (inactive) | 9.38% (active) | -1.41% (active) | 2.96% (active) | 12.8% (inactive) | 23.7% (inactive) | 2.82% (active) | 22.4% (inactive) | 15.4% (inactive) | 10.1% (inactive) | 25.1% (inactive) | 8.14% (active) |
| COc1ccccc1NC(=O)N=Nc1c(O)[nH]c2ccccc12 | 83.9% (inactive) | 84.8% (inactive) | 92.9% (inactive) | 86.7% (inactive) | 105% (inactive) | 97.8% (inactive) | 82% (inactive) | 107% (inactive) | 87.8% (inactive) | 94.1% (inactive) | 68.6% (inactive) | 97.9% (inactive) | 91% (inactive) | 84.4% (inactive) | 59% (inactive) | 93% (inactive) | 94.4% (inactive) | 94.8% (inactive) |
| Cc1ccc(CNc2ccc3nc(CCC4CCCCC4)[nH]c3c2)cc1 | 12.8% (inactive) | -24.6% (active) | 56.4% (inactive) | 57.8% (inactive) | 11% (inactive) | 60.3% (inactive) | 25.6% (inactive) | 28.6% (inactive) | 55.7% (inactive) | 40.4% (inactive) | 3.58% (active) | 88% (inactive) | 55.6% (inactive) | 32.3% (inactive) | 22.1% (inactive) | 16.3% (inactive) | -25.2% (active) | 39.3% (inactive) |
| CC(C)C1=NOC(=O)C1=Cc1cn(-c2ccccc2)nc1-c1ccc(F)cc1 | -17% (active) | -17.4% (active) | 60.2% (inactive) | 95.2% (inactive) | 94.1% (inactive) | 107% (inactive) | 61.3% (inactive) | 64% (inactive) | 49.6% (inactive) | 101% (inactive) | 76.9% (inactive) | 121% (inactive) | 77.4% (inactive) | 61.2% (inactive) | 50.8% (inactive) | 32.4% (inactive) | 79.8% (inactive) | 69.7% (inactive) |
| COC12C=C/C(=C(/C(=O)OCc3ccncc3)C(=O)CCCCCCCCC3(OC)C=C/C(=C(/C(=O)OCc4ccncc4)C(=O)CCCCCCCC1)O3)O2 | -16.2% (active) | -24.7% (active) | 14.7% (inactive) | -20.7% (active) | -2.29% (active) | 40.1% (inactive) | -32.2% (active) | -74.3% (active) | 34.6% (inactive) | 5.85% (active) | 8.61% (active) | -14.7% (active) | -53.8% (active) | 9.25% (active) | -42.2% (active) | -62.2% (active) | -83.4% (active) | -77.2% (active) |
| Oc1c(I)cc(I)cc1CNCc1ccccn1 | 22.1% (inactive) | 30.9% (inactive) | 13.8% (inactive) | 61.9% (inactive) | 22.8% (inactive) | 28% (inactive) | 24.4% (inactive) | 20.3% (inactive) | 57.9% (inactive) | 10.3% (inactive) | 14.8% (inactive) | 36.7% (inactive) | 46.8% (inactive) | 33.2% (inactive) | 28.7% (inactive) | 26.4% (inactive) | 49.3% (inactive) | 41.1% (inactive) |
| C#Cc1c2c(c(OC)c3c1OCO3)[C@H]([C@H]1OC(=O)c3c1ccc(OC)c3OC)N(C)CC2 | 9.19% (active) | 100% (inactive) | 95.2% (inactive) | 101% (inactive) | 92.7% (inactive) | 89.5% (inactive) | 82.5% (inactive) | 87.1% (inactive) | 99.1% (inactive) | 59.6% (inactive) | 86.7% (inactive) | 90% (inactive) | 7.84% (active) | 84.5% (inactive) | 55.5% (inactive) | 89.8% (inactive) | 86.4% (inactive) | 59.9% (inactive) |
| CC1(C)COB(OCC(C)(C)COB2OCC(C)(C)CO2)OC1 | 102% (inactive) | 118% (inactive) | 100% (inactive) | 108% (inactive) | 113% (inactive) | 109% (inactive) | 105% (inactive) | 110% (inactive) | 108% (inactive) | 109% (inactive) | 104% (inactive) | 105% (inactive) | 110% (inactive) | 110% (inactive) | 107% (inactive) | 101% (inactive) | 104% (inactive) | 103% (inactive) |
| COC(=O)C1Cc2ccccc2CN1C(=O)c1ccc2c(c1)Cc1ccccc1-2 (stereo not given) | 57.2% [50 µM] (inactive) | 18.1% [50 µM] (inactive) | 32.4% [50 µM] (inactive) | 62.4% [50 µM] (inactive) | 20.2% [50 µM] (inactive) | 86% [50 µM] (inactive) | 42.8% [50 µM] (inactive) | 47% [50 µM] (inactive) | 70.4% [50 µM] (inactive) | 25.6% [50 µM] (inactive) | 15.8% [50 µM] (inactive) | 28.3% [50 µM] (inactive) | 24.9% [50 µM] (inactive) | 51.2% [50 µM] (inactive) | 16.7% [50 µM] (inactive) | 30.2% [50 µM] (inactive) | 67.7% [50 µM] (inactive) | 34.2% [50 µM] (inactive) |
| CCN1C(=O)N(CC)C2C1NN=c1s/c(=C\c3ccccc3F)c(=O)n12 (stereo not given) | 8.64% (active) | 21.4% (inactive) | -1.12% (active) | 27.5% (inactive) | 41.4% (inactive) | 32.6% (inactive) | 15.2% (inactive) | 0.255% (active) | 13.2% (inactive) | 6.01% (active) | 55.2% (inactive) | 7.28% (active) | -37.4% (active) | 18.2% (inactive) | 15.2% (inactive) | 7.85% (active) | 12.8% (inactive) | 4.31% (active) |
| Oc1c(Br)cc(Br)c2ccc(Cn3cc(-c4ccccc4C(F)(F)F)nn3)nc12 | 2.33% (active) | 45.4% (inactive) | 92.9% (inactive) | 100% (inactive) | 79.4% (inactive) | 116% (inactive) | 107% (inactive) | 51.5% (inactive) | 105% (inactive) | 105% (inactive) | 83.8% (inactive) | 107% (inactive) | 93.1% (inactive) | 73.5% (inactive) | 71.5% (inactive) | 49.1% (inactive) | 110% (inactive) | 100% (inactive) |
| O=c1[nH]c(Cc2nc3ccccc3s2)nc2cc(Br)ccc12 | 75.4% (inactive) | 66.7% (inactive) | 70.8% (inactive) | 66.5% (inactive) | 92.4% (inactive) | 78.8% (inactive) | 73.9% (inactive) | 86.4% (inactive) | 84.2% (inactive) | 72.8% (inactive) | 54.2% (inactive) | 70.2% (inactive) | 45.6% (inactive) | 61.3% (inactive) | 78.5% (inactive) | 50.6% (inactive) | 84.1% (inactive) | 41.4% (inactive) |
| CSc1nc2ccccc2cc1/C=[N+](\[O-])c1ccccc1 | 22.1% (inactive) | 14.5% (inactive) | 39.5% (inactive) | 91.1% (inactive) | 70.8% (inactive) | 87.3% (inactive) | 77.3% (inactive) | 66.9% (inactive) | 74.1% (inactive) | 28.5% (inactive) | 61.6% (inactive) | 66.1% (inactive) | 45.9% (inactive) | 28.9% (inactive) | 24.9% (inactive) | 10.4% (inactive) | 110% (inactive) | 100% (inactive) |
| COc1cc2cc(NCc3cccc(Cl)c3)nc(C)c2cc1OC | 29.6% (inactive) | 8.04% (active) | 45.3% (inactive) | 43.7% (inactive) | 68% (inactive) | 56.9% (inactive) | 24.6% (inactive) | 60.1% (inactive) | 76.3% (inactive) | 42.5% (inactive) | 52.7% (inactive) | 23.1% (inactive) | 4.19% (active) | 17% (inactive) | 55.4% (inactive) | 8.02% (active) | 38.9% (inactive) | 38.8% (inactive) |
